Results published in PubChem BioAssay (EPA / NIEHS).
Inconclusive results are not listed. Active and inactive are the calls of the source. The calls were made as follows: active = hit-call score of the fitted dose curve at least 0.9, where 1 is the maximum; inconclusive = response in the unintended direction; inactive = score below 0.9.

How the values were obtained:
[1] = TOX21_p53_BLA_p3_viability: Viability Assessment in the Tox21 HCT-116 p53 Agonism Beta-lactamase Assay, Phase 3 (AID 2283593);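 also: cells exposed to compound for 16 h before reading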
In short: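 HCT116 cells, 4000/well, dosed 5 h after plating by pin transfer (217-fold dilution from DMSO stock) and incubated 16 h at 37C, 5% CO2. Viability read as ATP luminescence with CellTiter-Glo after 30 min at room temperature.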

[2] = molecular target: Cellular tumor antigen p53 (Homo sapiens) (UniProt P04637); assay: TOX21_p53_BLA_p3_ratio: Tox21 HCT-116 p53 Agonism Beta-lactamase Assay, Ratio, Phase 3 (AID 2283596)
Sequence of Cellular tumor antigen p53 (Homo sapiens) (P04637 whole entry, looked up): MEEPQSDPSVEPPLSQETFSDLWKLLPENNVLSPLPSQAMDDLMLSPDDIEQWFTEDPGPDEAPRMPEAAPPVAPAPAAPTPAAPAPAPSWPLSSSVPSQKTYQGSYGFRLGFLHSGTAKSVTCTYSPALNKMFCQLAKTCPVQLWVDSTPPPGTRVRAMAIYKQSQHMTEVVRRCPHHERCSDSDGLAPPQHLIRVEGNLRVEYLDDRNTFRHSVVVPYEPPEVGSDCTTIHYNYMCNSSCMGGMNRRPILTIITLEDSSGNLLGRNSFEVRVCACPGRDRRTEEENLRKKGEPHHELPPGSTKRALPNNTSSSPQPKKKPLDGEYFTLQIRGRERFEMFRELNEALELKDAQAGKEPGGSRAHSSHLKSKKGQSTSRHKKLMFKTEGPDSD
In short: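 HCT116 p53-bla cells (4000/well) given compound in DMSO (217-fold dilution) after 5 h, incubated 16 h at 37C. CCF4-AM substrate 2 h at room temperature; 460/530 nm emission ratio, gain fitted against DMSO.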

[3] = TOX21_p53_BLA_p4_viability: Viability Assessment in the Tox21 HCT-116 p53 Agonism Beta-lactamase Assay, Phase 4 (AID 2283597);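 also: hits lower the luminescence signal meaning cytotoxicity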
In short: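 Luminescent ATP readout (CellTiter-Glo, 30 min, room temperature) in the same wells as the p53 bla ratio. HCT116 cells were treated for 16 h at 37C with DMSO-dissolved compounds.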

[4] = molecular target: Cellular tumor antigen p53 (Homo sapiens) (UniProt P04637); assay: TOX21_p53_BLA_p5_ratio: Tox21 HCT-116 p53 Agonism Beta-lactamase Assay, Ratio, Phase 5 (AID 2283599)
In short: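 HCT-116 p53-bla cells (4000/well) plated 5 h, dosed with compound (217-fold DMSO dilution) for 16 h at 37 C; CCF4-AM substrate 2 h at room temperature. Activity is the 460/530 nm emission ratio (405 nm excitation), fitted in gain-of-signal direction versus DMSO.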

[5] = molecular target: Cellular tumor antigen p53 (Homo sapiens) (UniProt P04637); assay: TOX21_p53_BLA_p4_ratio: Tox21 HCT-116 p53 Agonism Beta-lactamase Assay, Ratio, Phase 4 (AID 2283601)
In short: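 HCT-116 p53 beta-lactamase reporter cells (4000/well) preincubated 5 h, then compound (217-fold dilution of DMSO stock) for 16 h at 37C. CCF4-AM substrate added 2 h at room temperature; 460/530 nm emission ratio fitted upward versus DMSO.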

[6] = TOX21_p53_BLA_p5_viability: Viability Assessment in the Tox21 HCT-116 p53 Agonism Beta-lactamase Assay, Phase 5 (AID 2283600)
In short: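 Seeded cells (4000/well) settle 5 h before compound addition. Plates then incubate 16 h at 37C, receive FRET substrate for 2 h, and finally CellTiter-Glo, with luminescence measured after a 30 min room-temperature incubation.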

[7] = molecular target: Cellular tumor antigen p53 (Homo sapiens) (UniProt P04637); assay: TOX21_p53_BLA_p2_ratio: Tox21 HCT-116 p53 Agonism Beta-lactamase Assay, Ratio, Phase 2 (AID 2283592)
In short: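 Human colon HCT116 cells with an inducible p53 beta-lactamase reporter are exposed to test chemicals for 16 h at 37C. Reporter induction is read as the 460/530 nm emission ratio after CCF4-AM loading, normalized to DMSO.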

[8] = Tanguay_ZF_120hpf_MORT_legacy: (Legacy) Oregon State University Tanguay Lab 120 Hour Post-fertilization zebrafish Assay for Mortality (AID 2283633)
In short: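 Single dechorionated Tropical 5D embryos were held with test chemical (0.64% DMSO final) from 6 to 120 hpf at 28C under foil. Deaths at 24 or 120 hpf were recorded as binary calls, analysed for increase over DMSO controls.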

[9] = Tanguay_ZF_120hpf_YSE_legacy: (Legacy) Oregon State University Tanguay Lab 120 Hour Post-fertilization zebrafish Assay for Yolk Sac Edema (AID 2283634)
In short: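 Single dechorionated embryos were held in sealed plates at 28C with test chemical (0.64% DMSO final) from 6 hpf until 120 hpf. Edema of the yolk sac was then recorded as a binary endpoint; non-mortality endpoints were skipped for dead embryos.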

Measured: outcome

COP(=O)(OC)O/C(=C\Cl)c1cc(Cl)c(Cl)cc1Cl
inactive: [1] | [2] | [3] | [4] | [5]

COc1ccc(C(O)(c2cncnc2)C2CC2)cc1 (centres undefined)
inactive: [2] | [6] | [5]

NC(=O)O
not listed: [1] | [2] | [3]
inactive: all other assays above
